# The sample as a whole holds a higher share of the strongest signals than the screen did.
# B1: MtEccB1 (Mycobacterium tuberculosis H37Rv), O69734 (protein)
# chain: MGLRLTTKVQVSGWRFLLRRLEHAIVRRDTRMFDDPLQFYSRSIALGIVVAVLILAGAALLAYFKPQGKLGGTSLFTDRATNQLYVLLSGQLHPVYNLTSARLVLGNPANPATVKSSELSKLPMGQTVGIPGAPYATPVSAGSTSIWTLCDTVARADSTSPVVQTAVIAMPLEIDASIDPLQSHEAVLVSYQGETWIVTTKGRHAIDLTDRALTSSMGIPVTARPTPISEGMFNALPDMGPWQLPPIPAAGAPNSLGLPDDLVIGSVFQIHTDKGPQYYVVLPDGIAQVNATTAAALRATQAHGLVAPPAMVPSLVVRIAERVYPSPLPDEPLKIVSRPQDPALCWSWQRSAGDQSPQSTVLSGRHLPISPSAMNMGIKQIHGTATVYLDGGKFVALQSPDPRYTESMYYIDPQGVRYGVPNAETAKSLGLSSPQNAPWEIVRLLVDGPVLSKDAALLEHDTLPADPSPRKVPAGASGAP
# What was measured:
# Assay in all cases: glycan array binding signal (z-score within array); higher = stronger binding
# Conditions in all cases: glycan notation: IUPAC condensed, linker removed
# [1] = target: Fuc(a1-2)Gal
# Procedure, shortened: (§1)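 The binding signal is a Z-score computed within each array and averaged over linkers. Arrays of the same protein sequence at different concentrations or buffers were also averaged together. Data originate from 3228 arrays in the Consortium for Functional Glycomics database, kept only where the protein sequence was available.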
# [2] = target: Fuc(a1-2)Gal(b1-4)GlcNAc(b1-3)Gal(b1-4)GlcNAc
# Procedure, shortened: as §1
# [3] = target: Fuc(a1-2)Gal(b1-4)GlcNAc(b1-3)[Fuc(a1-2)Gal(b1-4)GlcNAc(b1-6)]GalNAc
# Procedure, shortened: as §1
# [4] = target: Fuc(a1-2)[Gal(a1-3)]Gal(b1-3)GlcNAc(b1-3)GalNAc
# Procedure, shortened: as §1
# [5] = target: Fuc(a1-2)[Gal(a1-3)]Gal(b1-4)GlcNAc(b1-2)Man(a1-3)[Fuc(a1-2)[Gal(a1-3)]Gal(b1-4)GlcNAc(b1-2)Man(a1-6)]Man(b1-4)GlcNAc(b1-4)GlcNAc
# Procedure, shortened: as §1
# [6] = target: Fuc(a1-2)[Gal(a1-4)]Gal(b1-4)GlcNAc
# Procedure, shortened: as §1
# [7] = target: Fuc(a1-2)[GalNAc(a1-3)]Gal
# Procedure, shortened: as §1
# [8] = target: Fuc(a1-2)[GalNAc(a1-3)]Gal(b1-3)GlcNAc(b1-3)GalNAc
# Procedure, shortened: as §1
# [9] = target: Fuc(a1-2)[GalNAc(a1-3)]Gal(b1-4)GlcNAc(b1-3)Gal(b1-4)GlcNAc
# Procedure, shortened: as §1
# [10] = target: Fuc(a1-2)[GalNAc(a1-3)]Gal(b1-4)GlcNAc(b1-3)GalNAc
# Procedure, shortened: as §1
# [11] = target: Fuc(a1-3)GlcNAc
# Procedure, shortened: as §1
# [12] = target: Fuc(a1-3)[Gal(b1-4)]GlcNAc(b1-2)Man
# Procedure, shortened: as §1
# [13] = target: Gal(a1-3)Gal(b1-3)GlcNAc(b1-6)GalNAc
# Procedure, shortened: as §1
# [14] = target: Gal(a1-3)Gal(b1-4)Glc
# Procedure, shortened: as §1
# [15] = target: Gal(b1-3)Gal
# Procedure, shortened: as §1
# [16] = target: Gal(b1-3)GalNAc(b1-3)Gal(a1-4)Gal(b1-4)Glc
# Procedure, shortened: as §1
# [17] = target: Gal(b1-3)GlcNAc(b1-2)Man(a1-3)[Gal(b1-3)GlcNAc(b1-2)Man(a1-6)]Man(b1-4)GlcNAc(b1-4)GlcNAc
# Procedure, shortened: as §1
# [18] = target: Gal(b1-3)GlcNAc(b1-3)Gal(b1-3)GlcNAc
# Procedure, shortened: as §1
# [19] = target: Gal(b1-3)GlcNAc(b1-3)Gal(b1-4)GlcNAc(b1-2)[Gal(b1-3)GlcNAc(b1-3)Gal(b1-4)GlcNAc(b1-6)]Man(a1-6)[Gal(b1-3)GlcNAc(b1-3)Gal(b1-4)GlcNAc(b1-2)Man(a1-3)]Man(b1-4)GlcNAc(b1-4)[Fuc(a1-6)]GlcNAc
# Procedure, shortened: as §1
# [20] = target: Gal(b1-4)GlcNAc(b1-2)Man(a1-3)[Gal(b1-4)GlcNAc(b1-2)Man(a1-6)]Man(b1-4)GlcNAc(b1-4)GlcNAc
# Procedure, shortened: as §1
# [21] = target: Gal(b1-4)GlcNAc(b1-2)Man(a1-6)[Man(a1-3)]Man(b1-4)GlcNAc(b1-4)GlcNAc
# Procedure, shortened: as §1
# [22] = target: Gal(b1-4)GlcNAc(b1-2)[Gal(b1-4)GlcNAc(b1-6)]Man(a1-6)[Gal(b1-4)GlcNAc(b1-2)Man(a1-3)]Man(b1-4)GlcNAc(b1-4)GlcNAc
# Procedure, shortened: as §1
# [23] = target: Gal(b1-4)GlcNAc(b1-3)Gal(b1-4)GlcNAc(b1-2)[Gal(b1-4)GlcNAc(b1-3)Gal(b1-4)GlcNAc(b1-6)]Man(a1-6)[Gal(b1-4)GlcNAc(b1-3)Gal(b1-4)GlcNAc(b1-2)Man(a1-3)]Man(b1-4)GlcNAc(b1-4)GlcNAc
# Procedure, shortened: as §1
# [24] = target: Gal(b1-4)GlcNAc(b1-3)Gal(b1-4)GlcNAc(b1-3)Gal(b1-4)GlcNAc
# Procedure, shortened: as §1
# [25] = target: Gal(b1-4)GlcNAc(b1-3)Gal(b1-4)GlcNAc(b1-3)Gal(b1-4)GlcNAc(b1-2)Man(a1-3)[Gal(b1-4)GlcNAc(b1-3)Gal(b1-4)GlcNAc(b1-3)Gal(b1-4)GlcNAc(b1-2)Man(a1-6)]Man(b1-4)GlcNAc(b1-4)GlcNAc
# Procedure, shortened: as §1
# [26] = target: Gal(b1-4)GlcNAc(b1-3)Gal(b1-4)GlcNAc(b1-3)Gal(b1-4)GlcNAc(b1-3)Gal(b1-4)GlcNAc(b1-2)Man(a1-3)[Gal(b1-4)GlcNAc(b1-3)Gal(b1-4)GlcNAc(b1-3)Gal(b1-4)GlcNAc(b1-3)Gal(b1-4)GlcNAc(b1-2)Man(a1-6)]Man(b1-4)GlcNAc(b1-4)[Fuc(a1-6)]GlcNAc
# Procedure, shortened: as §1
# [27] = target: Gal(b1-4)GlcNAc(b1-3)Gal(b1-4)GlcNAc(b1-3)Gal(b1-4)GlcNAc(b1-3)Gal(b1-4)GlcNAc(b1-2)[Gal(b1-4)GlcNAc(b1-3)Gal(b1-4)GlcNAc(b1-3)Gal(b1-4)GlcNAc(b1-3)Gal(b1-4)GlcNAc(b1-6)]Man(a1-6)[Gal(b1-4)GlcNAc(b1-3)Gal(b1-4)GlcNAc(b1-3)Gal(b1-4)GlcNAc(b1-3)Gal(b1-4)GlcNAc(b1-2)Man(a1-3)]Man(b1-4)GlcNAc(b1-4)[Fuc(a1-6)]GlcNAc
# Procedure, shortened: as §1
# [28] = target: Gal(b1-4)GlcNAc(b1-3)Gal(b1-4)GlcNAc(b1-3)Gal(b1-4)GlcNAc(b1-3)Gal(b1-4)GlcNAc(b1-3)Gal(b1-4)GlcNAc(b1-3)Gal(b1-4)GlcNAc(b1-2)Man(a1-3)[Gal(b1-4)GlcNAc(b1-3)Gal(b1-4)GlcNAc(b1-3)Gal(b1-4)GlcNAc(b1-3)Gal(b1-4)GlcNAc(b1-3)Gal(b1-4)GlcNAc(b1-3)Gal(b1-4)GlcNAc(b1-2)Man(a1-6)]Man(b1-4)GlcNAc(b1-4)GlcNAc
# Procedure, shortened: as §1
binder,measurement,setting,value
B1,glycan array binding signal (z-score),[1],-0.548
same,glycan array binding signal (z-score),[2],-0.199
same,glycan array binding signal (z-score),[3],-0.809
same,glycan array binding signal (z-score),[4],0.379
same,glycan array binding signal (z-score),[5],-0.471
same,glycan array binding signal (z-score),[6],-1.08
same,glycan array binding signal (z-score),[7],-0.459
same,glycan array binding signal (z-score),[8],0.901
same,glycan array binding signal (z-score),[9],-1.03
same,glycan array binding signal (z-score),[10],-0.767
same,glycan array binding signal (z-score),[11],-1.29
same,glycan array binding signal (z-score),[12],-0.707
same,glycan array binding signal (z-score),[13],-0.407
same,glycan array binding signal (z-score),[14],0.359
same,glycan array binding signal (z-score),[15],0.485
same,glycan array binding signal (z-score),[16],-0.784
same,glycan array binding signal (z-score),[17],2.58
same,glycan array binding signal (z-score),[18],0.213
same,glycan array binding signal (z-score),[19],1.6
same,glycan array binding signal (z-score),[20],-1.33
same,glycan array binding signal (z-score),[21],2.86
same,glycan array binding signal (z-score),[22],-0.552
same,glycan array binding signal (z-score),[23],2.86
same,glycan array binding signal (z-score),[24],2.06
same,glycan array binding signal (z-score),[25],0.867
same,glycan array binding signal (z-score),[26],1.01
same,glycan array binding signal (z-score),[27],1.93
same,glycan array binding signal (z-score),[28],2.86

# From the supplement of paper PMC8728848
